From PubChem BioAssay (NCATS)
Several values for one entry are separate records, joined by “and”; a condition that tells them apart may be missing. Equal values may be shown once. Records with an inconclusive call do not appear. Activity calls are given as the source filed them. Unless noted, calls come from the whole dose curve; as a rule, active = well fitted curve in the direction sought with a large enough effect; inconclusive = small, poorly fitted or top-dose-only effect, or another doubt; inactive = no such curve, though single readings can be large; an effect the other way counts as inactive or inconclusive.

How the values were obtained:
[1] = biological target: Glucocorticoid receptor (Homo sapiens) (UniProt P04150); assay: qHTS assay for small molecule agonists of glucocorticoid receptor signaling (AID 588532; active = well fitted curve in the direction sought with a large enough effect in the signal ratio, with a control signal flat; the % refers to the signal ratio;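 note: 100% = dexamethasone at 0.1 µM and 0% = DMSO only wells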); conditions: HeLa MMTV-bla, beta-lactamase ratio, agonist, 18 h; stronger effect = higher value; percent of dexamethasone control, DMSO zero
Glucocorticoid receptor (Homo sapiens), sequence (P04150 whole entry, looked up): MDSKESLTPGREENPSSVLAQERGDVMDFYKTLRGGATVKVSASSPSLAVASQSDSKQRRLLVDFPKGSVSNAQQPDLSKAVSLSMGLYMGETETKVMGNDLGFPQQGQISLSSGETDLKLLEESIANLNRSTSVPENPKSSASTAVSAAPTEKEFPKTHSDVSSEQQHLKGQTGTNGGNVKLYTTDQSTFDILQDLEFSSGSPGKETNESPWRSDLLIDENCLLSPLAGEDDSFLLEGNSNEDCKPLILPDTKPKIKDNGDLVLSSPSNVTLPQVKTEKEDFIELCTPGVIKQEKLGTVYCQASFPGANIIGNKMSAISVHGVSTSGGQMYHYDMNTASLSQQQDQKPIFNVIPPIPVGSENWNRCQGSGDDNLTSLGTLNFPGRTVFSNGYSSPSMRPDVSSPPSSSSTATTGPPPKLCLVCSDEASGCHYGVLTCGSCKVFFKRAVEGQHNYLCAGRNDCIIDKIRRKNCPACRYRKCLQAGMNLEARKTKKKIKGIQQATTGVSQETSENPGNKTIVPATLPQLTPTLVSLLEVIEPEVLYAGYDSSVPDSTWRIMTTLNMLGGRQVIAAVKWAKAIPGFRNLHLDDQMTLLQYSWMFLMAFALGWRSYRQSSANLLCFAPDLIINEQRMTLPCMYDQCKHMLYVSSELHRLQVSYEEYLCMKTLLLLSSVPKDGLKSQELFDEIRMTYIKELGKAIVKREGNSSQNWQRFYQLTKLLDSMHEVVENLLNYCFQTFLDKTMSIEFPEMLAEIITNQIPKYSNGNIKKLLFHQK
Summary of the method: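 Using MMTV-bla HeLa cells in medium with 1% stripped FBS and 25 mM HEPES, compounds were titrated and incubated overnight-length (18 h). Beta-lactamase cleavage of CCF4 was quantified by dual-emission fluorescence.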

[2] = qHTS assay for small molecule agonists of retinoid X receptor alpha signaling (AID 588544; calls by dose curve;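 for activation: 0% = DMSO basal wells and 100% = reference agonist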); conditions: HEK293T RXRa-UAS-bla, beta-lactamase reporter, 18 h; 530 nm emission
[3] = biological target: Retinoic acid receptor RXR-alpha (Homo sapiens) (UniProt P19793); assay: as above; conditions: HEK293T RXRa-UAS-bla, beta-lactamase reporter, 18 h; series mostly up to 76.7 µM
Retinoic acid receptor RXR-alpha (Homo sapiens), sequence (P19793 whole entry, looked up): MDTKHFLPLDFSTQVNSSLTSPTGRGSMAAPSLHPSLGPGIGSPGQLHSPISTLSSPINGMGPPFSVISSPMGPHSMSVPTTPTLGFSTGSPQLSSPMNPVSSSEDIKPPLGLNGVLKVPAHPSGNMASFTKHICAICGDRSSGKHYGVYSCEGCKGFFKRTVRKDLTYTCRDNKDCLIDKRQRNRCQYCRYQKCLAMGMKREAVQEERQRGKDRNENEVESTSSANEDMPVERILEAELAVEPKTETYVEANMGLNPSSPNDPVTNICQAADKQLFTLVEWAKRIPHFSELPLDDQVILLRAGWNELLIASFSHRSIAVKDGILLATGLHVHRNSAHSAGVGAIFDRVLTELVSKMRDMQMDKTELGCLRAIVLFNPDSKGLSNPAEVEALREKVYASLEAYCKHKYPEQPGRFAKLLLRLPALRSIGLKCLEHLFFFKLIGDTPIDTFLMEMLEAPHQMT

[4] = qHTS assay for small molecule antagonists of retinoid X receptor alpha signaling (AID 588546; active = well fitted inhibition curve with a large enough effect in the signal ratio, with a control signal flat, not every such curve was filed as active; the % refers to the signal ratio;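 note: cells stimulated with 9-cis-retinoic acid as agonist; % is set by controls: 0 for no effect and ±100 for the full control effect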); conditions: HEK293T RXRa-UAS-bla, beta-lactamase ratio, antagonist mode; measured here: W530 green channel, cytotoxicity proxy
Summary of the method: (§1)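 Beta-lactamase reporter inhibition, read as CCF4 fluorescence ratio (ex 405, em 460/530 nm) after 2 h at RT. HEK293T UAS-bla cells, 2500/well, were stimulated with 9-cis-RA at 500 or 100 nM final alongside test compound for 18 h at 37 C.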

[5] = biological target: Retinoic acid receptor RXR-alpha (Homo sapiens) (UniProt P19793); assay: as above; conditions: HEK293T RXRa-UAS-bla, beta-lactamase ratio, antagonist mode
Summary of the method: as §1

[6] = qHTS assay for environmental chemicals that activate the Aryl hydrocarbon Receptor (AhR) signaling pathway (AID 651777); conditions: 1A2-DRE human hepatoma cells, luciferase, 24 h; activation: stronger effect = higher value; note: % of control where 0% means no effect; nearly all actives have a fitted effect of over 15% in size
Summary of the method: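 Stable CYP1A2 promoter/DRE-luciferase human hepatoma line treated 24 hr; One-Glo luminescence, 30 min RT.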

[7] = qHTS assay for cell viability of HEK293 cells (AID 743288); conditions: ATP luminescence (CellTiter-Glo), 18 h; max response: stronger effect = lower value; note: % is set by controls: 0 for no effect and ±100 for the full control effect; nearly all actives have a fitted effect of over 50% in size
Summary of the method: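 Environmental chemicals tested in qHTS format against parental HEK293 cells; 18 h treatment, 37 C; read-out ATP luminescence (CellTiter-Glo), 30 min RT development.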

[8] = biological target: Nuclear receptor subfamily 1 group I member 3 (Homo sapiens) (UniProt Q14994); assay: Primary qHTS for agonist of constitutive androstane receptor (CAR) against the NCATS DSHEA and TCM libraries (AID 1794839); conditions: CAR agonist reporter cells, qHTS luminescence, CAR antagonist co-added at 0.75 µM; series mostly up to 40 µM;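 note: HepG2 cells expressing human CAR with a CYP2B6 reporter plus PK11195 antagonist; 0% is about no effect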
Nuclear receptor subfamily 1 group I member 3 (Homo sapiens), sequence (Q14994 whole entry, looked up): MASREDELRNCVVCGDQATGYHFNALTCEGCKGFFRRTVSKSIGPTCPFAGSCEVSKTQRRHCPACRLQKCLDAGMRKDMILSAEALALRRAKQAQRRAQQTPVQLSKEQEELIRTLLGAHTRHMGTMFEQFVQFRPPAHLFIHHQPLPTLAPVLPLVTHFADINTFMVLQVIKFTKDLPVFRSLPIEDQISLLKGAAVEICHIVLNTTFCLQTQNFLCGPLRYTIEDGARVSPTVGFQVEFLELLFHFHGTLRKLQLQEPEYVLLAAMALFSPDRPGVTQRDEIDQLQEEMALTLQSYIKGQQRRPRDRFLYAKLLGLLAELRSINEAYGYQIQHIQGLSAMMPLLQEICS
Summary of the method: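 Luminescence from ONE-Glo luciferase was the agonist read-out in HepG2-CYP2B6-hCAR cells exposed 24 h to test substances. Wells also held the CAR antagonist PK11195 at 0.75 µM final. Viability was by CellTiter-Fluor fluorescence.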

[9] = HepG2 viability counterscreen (readout 2: ATP content) against the NCATS DSHEA and TCM libraries (AID 1794840); conditions: ATP content luminescence; series mostly up to 27.3 µM; note: 0% is about no effect
Summary of the method: (§2)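 1,000 HepG2 cells/well, 4 h attach; compounds ~24 h, 37C/5% CO2. Readout 1: GF-AFC 25 uM final, 30 min, fluorescence 380/510 nm. Readout 2: CellTiter-Glo, 30 min RT, luminescence.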

[10] = HepG2 viability counterscreen (readout 1: protease activity) against the NCATS DSHEA and TCM libraries (AID 1794841); conditions: qHTS concentration series; series mostly up to 27.3 µM;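 note: cells exposed to compounds for about 24 h before the protease read; 0% is about no effect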
Summary of the method: as §2

[11] = biological target: Cytochrome P450 3A4 (Homo sapiens) (UniProt P08684); assay: qHTS for inhibitors of CYP3A4 against the NCATS DSHEA and TCM libraries (AID 1919971); conditions: recombinant CYP3A4 enzyme activity, luminescence qHTS; series mostly up to 34.1 µM; note: potency is the fitted concentration of half-maximal effect
Cytochrome P450 3A4 (Homo sapiens), sequence (P08684 whole entry, looked up, canonical isoform): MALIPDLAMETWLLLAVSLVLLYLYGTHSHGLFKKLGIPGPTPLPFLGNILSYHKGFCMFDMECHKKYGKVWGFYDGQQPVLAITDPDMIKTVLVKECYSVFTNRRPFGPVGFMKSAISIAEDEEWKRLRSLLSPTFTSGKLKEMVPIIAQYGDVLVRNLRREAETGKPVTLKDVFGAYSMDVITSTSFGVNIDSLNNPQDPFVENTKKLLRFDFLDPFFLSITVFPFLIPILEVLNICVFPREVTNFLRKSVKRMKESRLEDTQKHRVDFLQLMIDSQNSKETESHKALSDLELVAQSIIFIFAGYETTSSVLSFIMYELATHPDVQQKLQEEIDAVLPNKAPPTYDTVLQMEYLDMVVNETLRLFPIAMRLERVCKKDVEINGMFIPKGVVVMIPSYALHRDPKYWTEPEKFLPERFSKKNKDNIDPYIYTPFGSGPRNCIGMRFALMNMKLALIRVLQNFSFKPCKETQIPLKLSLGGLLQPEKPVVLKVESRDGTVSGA
Summary of the method: (§3)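 Read-out is luminescence after P450-Glo detection (30 min, RT). Before that: 15 min compound–enzyme preincubation, then 30-45 min reaction with 1x NADPH regeneration solution, substrate concentration isoform-specific.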

[12] = biological target: Cytochrome P450 2C19 (Homo sapiens) (UniProt P33261); assay: qHTS for inhibitors of CYP2C19 against the NCATS DSHEA and TCM libraries (AID 1919974); conditions: CYP2C19 enzyme inhibition, luminescence qHTS; series mostly up to 34.1 µM;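 note: luminescence from luciferin released by CYP2C19 oxidation of a pro-luciferin substrate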; note: potency is the fitted concentration of half-maximal effect
Cytochrome P450 2C19 (Homo sapiens), sequence (P33261 whole entry, looked up): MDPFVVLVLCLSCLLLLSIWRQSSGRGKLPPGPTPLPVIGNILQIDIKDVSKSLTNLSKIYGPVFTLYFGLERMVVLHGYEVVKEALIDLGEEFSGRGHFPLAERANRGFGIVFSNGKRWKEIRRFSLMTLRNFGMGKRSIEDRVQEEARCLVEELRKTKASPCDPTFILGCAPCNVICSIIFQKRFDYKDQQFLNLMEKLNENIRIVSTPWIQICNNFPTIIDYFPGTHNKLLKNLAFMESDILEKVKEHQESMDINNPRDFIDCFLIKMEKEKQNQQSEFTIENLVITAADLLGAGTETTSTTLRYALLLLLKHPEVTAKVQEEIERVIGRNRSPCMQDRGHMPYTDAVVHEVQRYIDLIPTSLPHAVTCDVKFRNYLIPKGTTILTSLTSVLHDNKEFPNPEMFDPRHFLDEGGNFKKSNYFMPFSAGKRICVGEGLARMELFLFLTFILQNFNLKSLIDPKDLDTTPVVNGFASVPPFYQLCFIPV
Summary of the method: as §3

[13] = KB-3-1 P-gp reporter qHTS against the NCATS DSHEA and TCM libraries (AID 1919975); conditions: KB-3-1 parental cells, CellTiter-Glo luminescence viability, 72 h; series mostly up to 26.1 µM; note: 0% is about no effect
Summary of the method: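 CellTiter-Glo luminescence viability readout; KB-3-1 parental cells, 500/well, attached ~4 h, then compound for ~72 h, 37C, 5% CO2. Bortezomib intraplate control.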

[14] = biological target: Cytochrome P450 1A2 (Homo sapiens) (UniProt P05177); assay: qHTS for inhibitors of CYPIA2 against the NCATS DSHEA and TCM libraries (AID 1919976); conditions: recombinant CYP1A2 enzyme activity, luminescence; series mostly up to 37 µM;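 note: light from luciferin formed by CYP1A2 from a pro-luciferin substrate; % is set by controls: 0 for no effect and ±100 for the full control effect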
Cytochrome P450 1A2 (Homo sapiens), sequence (P05177 whole entry, looked up): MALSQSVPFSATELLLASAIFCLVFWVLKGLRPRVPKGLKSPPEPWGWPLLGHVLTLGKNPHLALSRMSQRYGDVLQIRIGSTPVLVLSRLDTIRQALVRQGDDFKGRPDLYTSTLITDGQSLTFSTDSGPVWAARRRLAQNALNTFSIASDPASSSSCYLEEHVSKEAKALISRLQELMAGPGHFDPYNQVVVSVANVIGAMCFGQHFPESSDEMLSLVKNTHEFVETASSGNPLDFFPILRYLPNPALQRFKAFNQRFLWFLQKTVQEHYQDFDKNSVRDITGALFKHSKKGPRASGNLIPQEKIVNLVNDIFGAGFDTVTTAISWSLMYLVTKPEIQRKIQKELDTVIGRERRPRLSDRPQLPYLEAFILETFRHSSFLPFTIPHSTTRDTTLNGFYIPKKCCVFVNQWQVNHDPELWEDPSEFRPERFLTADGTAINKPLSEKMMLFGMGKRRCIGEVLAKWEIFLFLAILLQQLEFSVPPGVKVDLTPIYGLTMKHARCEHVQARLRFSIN
Summary of the method: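 CYP1A2 + luciferin substrate, 100 mM KPO4-type buffer; cmpd 15 min RT; 1x NADPH regen, 30-45 min RT dark; detection reagent 30 min RT; luminescence. Minus-enzyme wells as background; furafylline intraplate control.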

CP262 = assay: qHTS profiling for inhibitors of Plasmodium falciparum proliferation (AID 504749); note: nearly all actives have a fitted effect of over 60% in size; note: potency is the fitted concentration of half-maximal effect; conditions: P. falciparum in erythrocytes, SYBR Green DNA, 72 h; series mostly up to 28.7 µM
Summary of the method: (§4)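 Infected RBCs, 0.3% parasitemia/2.5% Hct final; cpd 72 h, 37 C, 5% CO2; lysis buffer with saponin/triton/SYBR Green I, o/n RT dark; FI 485/535; norm. to artemisinin (0.29 uM) and DMSO.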

GB4 = assay: as above; conditions: P. falciparum in erythrocytes, SYBR Green DNA, 72 h; series mostly up to 28.7 µM
Summary of the method: as §4

[15] = biological target: Peroxisome proliferator-activated receptor gamma (Homo sapiens) (UniProt P37231); assay: qHTS assay for small molecule agonists of peroxisome proliferator-activated receptor gamma signaling (AID 588536; active = well fitted curve in the direction sought with a large enough effect in the signal ratio, with a control signal flat, not every such curve was filed as active; the % refers to the signal ratio;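 note: 0% = DMSO basal wells and 100% = rosiglitazone at 2 µM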); conditions: HEK293 PPARg-UAS-bla, beta-lactamase ratio, 16 h, percent of rosiglitazone response, DMSO as zero; series mostly up to 76.7 µM
Peroxisome proliferator-activated receptor gamma (Homo sapiens), sequence (P37231 whole entry, looked up): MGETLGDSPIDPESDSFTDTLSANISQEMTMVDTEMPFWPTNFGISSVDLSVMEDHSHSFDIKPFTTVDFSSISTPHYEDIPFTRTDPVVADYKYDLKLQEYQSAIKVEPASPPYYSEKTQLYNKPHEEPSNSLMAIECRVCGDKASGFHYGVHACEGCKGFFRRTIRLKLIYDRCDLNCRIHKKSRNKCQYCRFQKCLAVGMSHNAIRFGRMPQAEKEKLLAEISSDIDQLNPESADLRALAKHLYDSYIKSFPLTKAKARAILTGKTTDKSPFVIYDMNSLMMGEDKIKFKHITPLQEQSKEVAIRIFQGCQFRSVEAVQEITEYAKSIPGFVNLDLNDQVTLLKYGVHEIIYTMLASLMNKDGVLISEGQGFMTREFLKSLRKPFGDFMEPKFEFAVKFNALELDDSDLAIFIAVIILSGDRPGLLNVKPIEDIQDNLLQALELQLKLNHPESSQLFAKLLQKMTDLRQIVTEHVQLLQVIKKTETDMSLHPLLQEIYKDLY
Summary of the method: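 HEK293 UAS-bla reporter line, 1% charcoal/dextran FBS; titration, 16 h, 37 C; CCF4 loading 2 h RT; fluorescence 460/530 nm. Normalized to rosiglitazone 2 uM = 100%, DMSO = 0%.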

[16] = biological target: Thyroid hormone receptor beta (Homo sapiens) (UniProt P10828); assay: qHTS assay for small molecule antagonists of thyroid hormone receptor beta signaling (AID 588547; active = well fitted inhibition curve with a large enough effect in the signal ratio, with a control signal flat, not every such curve was filed as active; the % refers to the signal ratio;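 note: cells stimulated with 0.4 nM T3 agonist during compound exposure; % is set by controls: 0 for no effect and ±100 for the full control effect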); conditions: TR-UAS-bla HEK293, beta-lactamase ratio, antagonist mode, 18 h
Thyroid hormone receptor beta (Homo sapiens), sequence (P10828 whole entry, looked up): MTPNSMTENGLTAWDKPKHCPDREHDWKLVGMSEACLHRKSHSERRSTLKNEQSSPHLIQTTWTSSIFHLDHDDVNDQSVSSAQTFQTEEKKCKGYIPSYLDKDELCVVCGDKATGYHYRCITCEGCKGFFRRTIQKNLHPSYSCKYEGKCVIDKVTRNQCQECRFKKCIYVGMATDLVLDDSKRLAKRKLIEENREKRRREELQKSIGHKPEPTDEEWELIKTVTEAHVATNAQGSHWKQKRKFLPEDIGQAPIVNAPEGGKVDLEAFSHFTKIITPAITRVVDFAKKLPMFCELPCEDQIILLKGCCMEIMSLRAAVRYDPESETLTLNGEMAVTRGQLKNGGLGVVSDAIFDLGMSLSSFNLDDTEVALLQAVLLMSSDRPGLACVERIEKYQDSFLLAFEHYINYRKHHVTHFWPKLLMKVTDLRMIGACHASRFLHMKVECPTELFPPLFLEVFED
Summary of the method: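 Inhibition of T3-driven (0.4nM final) beta-lactamase reporter activity was measured over 0.59 nM to 92 uM compound after 18 h at 37 C. The cells were GripTite HEK293 TR-UAS-bla in charcoal/dextran-stripped serum, with CCF4 ratio read-out and IC50 from Hill fits.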

[17] = qHTS assay for small molecule agonists of the antioxidant response element (ARE) signaling pathway measured by Nrf2-dependant transcriptional activity (AID 720636; active = well fitted curve in the direction sought with a large enough effect in the repeat runs; an effect the other way counts as inactive or inconclusive;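 note: HepG2 cells with an ARE-driven luciferase reporter; % of control where 0% means no effect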); conditions: ARE-luc HepG2, Nrf2 luciferase reporter, 16 h; series mostly up to 92.4 µM
Summary of the method: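 Reporter gene assay, HepG2 ARE-luc: 16 hr compound, 37 C, 5% CO2; read-out luciferase luminescence.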

[18] = qHTS assay for small molecule agonists of the antioxidant response element (ARE) signaling pathway (AID 651741; active = well fitted activation curve with a large enough effect in the signal ratio; the % refers to the signal ratio; note: potency is the fitted concentration of half-maximal effect; for activation: % of control where 0% means no effect); conditions: HepG2 ARE-bla reporter, beta-lactamase FRET ratio, 16 h; series mostly up to 96 µM
Summary of the method: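 Quantitative HTS in HepG2 cells stably expressing an ARE-beta-lactamase reporter; 16 h compound exposure at 37 C, followed by 2 h room-temperature incubation with LiveBLAzer B/G FRET substrate and fluorescence measurement.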

O=C(O[C@@H]1Cc2c(O)cc(O)cc2O[C@@H]1c1cc(O)c(O)c(O)c1)c1cc(O)c(O)c(O)c1
-0.202%: max response [2]
inactive: activation [1] 4.83% | outcome [3] | max response [5] -1.14% | activation [6] -3.33% | max response [7] -1.55%
-13.5%: max response [4]

CC(C)=CCC[C@](C)(OC1OC(COC2OCC(O)C(O)C2O)C(O)C(O)C1O)[C@H]1CC[C@]2(C)[C@@H]1[C@H](O)C[C@@H]1[C@@]3(C)CC[C@H](OC4OC(CO)C(O)C(O)C4OC4OC(CO)C(O)C(O)C4O)C(C)(C)[C@@H]3CC[C@]12C (stereo not given in full)
inactive: Potency [8] | outcome [9] | outcome [10] | Potency [11] | Potency [12] | outcome [13] | Potency [14]

CC(C)CN(C[C@@H](O)[C@H](Cc1ccccc1)NC(=O)O[C@H]1CCOC1)S(=O)(=O)c1ccc(N)cc1
inactive: Potency (CP262) | Potency (GB4)

CC(C)CN(C[C@@H](OP(=O)(O)O)[C@H](Cc1ccccc1)NC(=O)O[C@@H]1CCOC1)S(=O)(=O)c1ccc(N)cc1
inactive: Potency (CP262) | Potency (GB4)

C[Si](C)(C)O[Si](C)(C)O[Si](C)(C)C
inactive: outcome [15] | outcome [3] | max response [5] -6.04% | activity change % (negative = inhibition) [16] -8.82% | activation [6] -0.707% | Potency [17] | max response [7] -3.28%
-9.81%: max response [4]
-9.58%: max response [2]

COc1cc(-c2oc3cc(O)cc(O)c3c(=O)c2O)ccc1O
active: Potency [11] 11.2 µM | Potency [12] 7.94 µM
inactive: Potency [8] | outcome [9] | outcome [10]

CCCCCCCCOC(=O)c1cc(O)c(O)c(O)c1
inactive: outcome [15] | max response [5] -18.9% | activity change % (negative = inhibition) [16] -6.19% | Potency [18] | activation [6] 0.999% | Potency [17]
-11.7%: max response [4]

O=C(/C=C/c1ccc(O)c2c1[C@H](C(=O)O)[C@@H](c1ccc(O)c(O)c1)O2)O[C@H](Cc1ccc(O)c(O)c1)C(=O)O
inactive: Potency [8] | outcome [9] | Potency [12] | outcome [13] | Potency [14]

O=C(O)c1cc(O)c2c(c1)[C@H]([C@H]1c3cc(C(=O)O)cc(O)c3C(=O)c3c(O[C@@H]4OC(CO)C(O)C(O)C4O)cccc31)c1cccc(O[C@@H]3OC(CO)C(O)C(O)C3O)c1C2=O (stereo not given in full)
active: Potency (GB4) 15.1 µM
inactive: Potency (CP262)

O=C(/C=C/c1ccc(O)c(O)c1)O[C@@H]1CC(O)(C(=O)O)C[C@@H](OC(=O)/C=C/c2ccc(O)c(O)c2)C1O (stereo not given in full)
inactive: Potency [8] | outcome [9] | outcome [10] | Potency [11] | Potency [12] | outcome [13] | Potency [14]

O=C(O)CCCCCCCCC(=O)O
inactive: outcome [15] | outcome [3] | activity change % (negative = inhibition) [16] 3.38% | Potency [18] | activation [6] -2.45% | Potency [17] | max response [7] -12.5%
9.91%: max response [2]

O=C(/C=C/c1ccc(O)c(O)c1)O[C@@H](C(=O)O)[C@@H](OC(=O)/C=C/c1ccc(O)c(O)c1)C(=O)O
-0.499%: max response [2]
inactive: activation [1] 1.43% | outcome [15] | outcome [3] | max response [5] 13% | activity change % (negative = inhibition) [16] -11.2% | Potency [18] | Potency [17] | max response [7] -0.791%
-0.233%: max response [4]

O=C(Nc1ccccc1)c1ccccc1O
inactive: activation [1] 2.18% | outcome [15]
active: Potency [18] 15.4 µM

O=C(/C=C/c1ccc(O)c(O)c1)O[C@H]1[C@H](O)C[C@](O)(C(=O)O)C[C@H]1OC(=O)/C=C/c1ccc(O)c(O)c1
inactive: Potency [8] | outcome [10] | Potency [11] | outcome [13] | Potency [14]

CCC(C)n1ncn(-c2ccc(N3CCN(c4ccc(OCC5COC(Cn6cncn6)(c6ccc(Cl)cc6Cl)O5)cc4)CC3)cc2)c1=O (stereo not given)
inactive: Potency (CP262) | Potency (GB4)

CC12CCC(CC1=O)C2(C)C (stereo not given)
-5.66% and -6.43%: max response [4]
0.96% and -15.4%: max response [2]
inactive: activation [1] -1.08% and -9.03% | outcome [3] | max response [5] 4.29% and -7.42% | activity change % (negative = inhibition) [16] 8% and 6.78% | Potency [18] | activation [6] -0.66% and 0.506% | Potency [17] | max response [7] -2.81% and -7.37%

O=c1c(O[C@@H]2O[C@H](CO)[C@H](O)[C@H](O)[C@H]2O)c(-c2ccc(O)c(O)c2)oc2cc(O)cc(O)c12
active: Potency [12] 3.55 µM
inactive: outcome [9] | outcome [10] | outcome [13]
